# Data published in the supplement of paper PMC10338343.
# ± gives the standard deviation.
# System: MILI (PIWIL2) piRISC loaded with L1MC piRNA (26 nt)
# Experiment: pre-steady-state target cleavage rate (min^-1); guide: L1MC piRNA 5'p-UAACUAAAUACUAUGCAAGCUGUAGG; MIWI and MILI are mouse PIWI proteins and EfPiwi is from a freshwater sponge; tags in brackets are library labels; higher = faster piRNA-guided slicing of the target
# Details: auxiliary factor: 500 nM mouse GTSF1
# Outline: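 A transcribed, DNA-blocked target RNA library […] was incubated at 33 °C for 0–8 or 0–960 min with 1 nM active affinity-purified piRISC carrying one synthetic guide, in HEPES–potassium acetate buffer with or without 500 nM GTSF1 partner protein. Uncleaved targets were then sequenced and normalised to depth and to weakly complementary targets. Data from three trials were pooled, with k3 capped at 0.0001 min^-1, and a burst-and-steady-state fit yielded the pre-steady-state cleavage rate.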
# 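Note: 1 nM active piRISC with 0.1 nM target library at 33 °C single turnover.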
row,Sequence,pre-steady-state target cleavage rate
1,UCCUGGAUCAGCUUGCAUAUAUUUAGUUA,0.0263 ± 0.0067
2,UCCUGGAUGUCGUAGCUUAGUAUUUAGUUA,0.0118 ± 0.0046
3,UCCUGGAUGUCGAUGCAUAGUUAUUUAGUUA,0.00685 ± 0.0037
4,UCCUGCUACAGCUUGCAUUGUAUUUUCAAA,0.0201 ± 0.0084
5,UCCUGGAUGUCCUUGCAUAGUAUUUCAGUUA,0.0665 ± 0.022
6,UCCUGGAUGUCCUUGCAUAGUAUUAUCUUA,0.0177 ± 0.0079
7,UCCUGCUAGUCCUUGCAUAGUAUUUAGUAA,0.0749 ± 0.018
8,UCCUGGAUCAGCUUGCUAUGUAUUUAGAAA,0.00524 ± 0.0033
9,UCCUGCUACAGCUUGCAAUGUAUUUAGAAA,0.0407 ± 0.013
10,UCCUGGAUCAGCUUGCAUAGUAUAAACAAA,0.0772 ± 0.019

# Same assay, conditions: auxiliary factor: none (no GTSF1)
row,Sequence,pre-steady-state target cleavage rate
1,UCCUGGAUGUCGAACGAUAGUAUUUACAUA,< 0.0001
2,UCCUGGAUGUCGAACCAUACUAUUAAGUUA,< 0.0001
3,UCCUGGAUGUCGAACCAUAGUAUUGAGUUA,< 0.0001
4,UCCUGGAUCAGCUUGGAUAGUAUUUUCAAA,< 0.0001
5,UCCUGGAUGUCGAACGAUGAGUAUUUAGUUA,< 0.0001
6,UCCUGGAUGUCGAACCUUAGUAUUUAGAUA,< 0.0001
